# Screens: PubChem, National Center for Advancing Translational Sciences (NCATS)
# Shown are actives, neighbours in structure and some others; about 1.8% of the full set was active somewhere.
# HEK293 tox – cytotoxic in the GLP-1 receptor inverse agonist counter-screen; Potency, µM (titrated, usually from 38.3 µM), usual class: inhibitors; HEK293 cAMP-luciferase reporter cells, luminescence, 24 h; AID 624418; 410,000 tested, 0.13% active;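 also: loss of luciferase light is scored as toxicity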
#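 MLSMR compounds, 24 hr on cells at 37 deg C/5% CO2; luminescence after luciferase reagent (12 min RT). Inhibition counted as the undesired cytotoxic outcome.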
# TSHR antag – blocks TSH signaling through the human TSH receptor | P16473 | TSHR-expressing cells, TSH-stimulated cAMP HTRF, 2 h; hits give low values | 330,000 tested, 0.2% active | activity change, negative = inhibition, % at 11.5 µM;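 active = activity change below a set negative limit, meaning inhibition stronger than a set level, cut at about -70% in these data; inconclusive = activity change between two set negative limits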
#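 Competitive HTRF cAMP read-out (cryptate anti-cAMP antibody, cAMP-d2; 30 min, room temperature) in freshly harvested TSHR cells. Compounds added before TSH at EC80 (4nM final), followed by 2 hours' incubation at 37 deg C.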
# PTHR1 ag – activates the human parathyroid hormone receptor PTHR1; 410,000 tested, 0.075% active; Q03431; Potency, µM (doses to about 115 µM), hits mostly activators; HEK293 GP2 PTHR1 cells, GloSensor cAMP luminescence, 1 h; AID 743266; also: nearly all actives have a fitted effect of over 55% in size
#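 HEK-293-derived GP2 cells expressing PTHR1 and a GloSensor cAMP reporter, 3,000/well, plated overnight, given luciferin plus IBMX (each 0.5 mM as added) for 1 h at 37 °C, then compound for 1 h at 37 °C. Luminescence was read after 15 min at room temperature.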
# GLP1R ag – activates the human GLP-1 receptor; HEK293 GLP-1R CRE-luciferase, luminescence, 4-6 h; cells express a hypersensitive GLP-1R form; Potency, µM (highest dose often 45.6 µM), usual class: activators; AID 624172; 380,000 tested, 0.007% active
# Target sequence (P43220 whole entry, looked up): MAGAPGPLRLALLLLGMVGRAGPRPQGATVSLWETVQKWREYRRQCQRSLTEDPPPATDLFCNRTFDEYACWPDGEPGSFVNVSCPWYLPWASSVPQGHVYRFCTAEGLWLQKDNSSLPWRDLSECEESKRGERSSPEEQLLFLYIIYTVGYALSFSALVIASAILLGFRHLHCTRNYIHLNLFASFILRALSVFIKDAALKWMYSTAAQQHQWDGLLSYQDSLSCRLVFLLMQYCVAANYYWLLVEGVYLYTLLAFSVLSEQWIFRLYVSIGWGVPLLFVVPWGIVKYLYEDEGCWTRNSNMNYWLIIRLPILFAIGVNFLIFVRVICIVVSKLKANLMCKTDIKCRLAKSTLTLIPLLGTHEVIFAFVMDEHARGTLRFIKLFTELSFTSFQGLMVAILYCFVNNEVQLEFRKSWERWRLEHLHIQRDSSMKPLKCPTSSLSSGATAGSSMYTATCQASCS
# GLP1R inv ag – acts as inverse agonist at human GLP-1 receptor; HEK293 GLP-1R CRE-luciferase, luminescence, 24 h; GLP-1R form is constitutively active; Potency, µM (titrated, usually from 38.3 µM), actives largely listed as inhibitors; 410,000 tested, 1.6% active; also: nearly all actives have a fitted effect of over 55% in size
#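 Cells are plated, allowed 12 hours at 37 deg C, then treated with compounds for 24 hr before luciferase detection reagent is added and luminescence is read after 12 min at room temperature. The HEK293 line carries constitutively active GLP-1R with a cAMP-responsive reporter.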
# Numbers stand for hits; n = inactive; u = inconclusive; x = no result shown. Unless noted, calls follow the shape of the dose curve; as a rule, active = well fitted curve in the direction sought with a large enough effect; inconclusive = small, poorly fitted or top-dose-only effect, or another doubt; inactive = no such curve, though single readings can be large; an effect the other way counts as inactive or inconclusive.
SMILES,HEK293 tox,TSHR antag,PTHR1 ag,GLP1R ag,GLP1R inv ag
COc1ccccc1C(=O)Nc1ccc2c(c1)nc(CCNC(C)=O)n2C,n,n,n,n,n
O=C(CSc1nnnn1C1CCCC1)N1CCCc2ccccc21,n,n,n,n,u
Cc1cc(C)nc(/N=C(\N)N(Cc2ccccc2)Cc2ccccc2)n1,u,n,n,n,u
Cc1cc(Nc2cccc(Cl)c2)nc2ccc(NC(=O)c3cncc(Br)c3)cc12,u,x,n,n,2µM
COc1cc(CNC2CCCC2)cc(Cl)c1OCc1ccccc1Cl,u,n,n,n,8.9µM
CC(C)(C)c1ccc(OCCOc2ccc(C(C)(C)C)cc2NC=O)c(NC=O)c1,n,n,n,n,4.5µM
O=C(c1ccc(-c2nc3ccccc3s2)s1)N1CCOCC1,n,n,n,n,1.3µM
Cc1ccc(S(=O)(=O)c2nc(-c3ccccc3)oc2N2CCCCCC2)cc1,n,x,n,x,6.3µM
CCCCCN1C(C(=O)c2ccccc2)=C(OC(=O)CC)c2ccccc2S1(=O)=O,n,x,n,x,13µM
CC(C)CCOc1ccc(Oc2nc(N(C)C)nc(N(C)C)n2)nn1,n,x,n,x,n
OC(c1ccccc1)c1nc2ccccc2n1Cc1c(F)cccc1Cl (centres undefined),n,x,n,x,u
O=C(CCC(=O)c1ccc(F)cc1)Nc1ccc(Cl)cc1,n,x,n,x,n
Cc1ccc2[nH]c3c(c2c1)CCCC3=O,n,n,n,n,n
CC(=Nc1ccc(C)cc1C)c1sc2ccccc2c1O,n,n,n,n,u
CCCC[C@@H]1CNC(=S)N1CCc1cccc2ccccc12,n,n,n,n,3.5µM
CC1CCN(C(=O)c2cccc(NC(=O)c3nsc4ccccc34)c2)CC1,n,x,n,x,u
O=S1(=O)C=C(Sc2nc3cc(Cl)ccc3o2)c2ccccc21,u,-78,n,n,n
COc1ccc(C(CNC(=O)c2oc3ccccc3c2C)N2CCCC2)cc1 (centres undefined),n,n,n,u,u
Cc1ccc([C@@H]2CC=C(C(=O)O)[C@H](c3ccc(Cl)cc3)N2S(=O)(=O)c2ccccc2C)cc1,n,n,n,n,8.9µM
COc1ccccc1NC(=O)N1c2ccccc2Sc2ccccc21,n,x,n,x,n
Cc1ccc(NC(=O)CN2C(=O)C(c3ccc(C)cc3)=NC23CCCCCC3)cc1,n,x,n,x,10µM
Cc1ccc(NC(=O)CSc2nnc(C)n3c2cc2sccc23)c(C)c1,n,x,n,x,n
O=C(c1cc2sccc2n1Cc1ccc(F)cc1)N1CCN(c2nc3ccccc3s2)CC1,n,n,n,n,4.5µM
CCOC(=O)C(NC(=O)c1ccccc1Cl)(Nc1ccc(C)c(C)c1)C(F)(F)F (centres undefined),n,n,n,n,n
CCOc1cc(/C=C/C(=O)c2ccc(O)cc2)ccc1OCC(=O)N(C)C,u,n,n,n,u
SMILES,HEK293 tox,TSHR antag,PTHR1 ag,GLP1R ag,GLP1R inv ag
COc1cc(/C=C/c2nc(C#N)c(N3CCC(C)CC3)o2)cc(OC)c1OC,n,x,n,x,n
CC1(C)CC(O)CC(C)(C)N1CC(O)COCc1ccccc1 (centres undefined),n,-134,n,n,n
O=C(c1cc2c(s1)CCCC2)N1CCN(Cc2ccc3c(c2)OCO3)CC1,n,n,n,n,13µM
CCOC(=O)N1CCN(C(=O)C[C@@H]2C[C@@]3(C(=O)OC)CCCCC=C3N(Cc3ccc(Cl)cc3Cl)C2=O)CC1,n,x,n,n,11µM
CCOC(=O)c1ccccc1NC(=O)CCc1nc(-c2ccc(C)cc2)no1,n,x,n,x,n
CCOC(=O)c1ccccc1NC(=O)c1c(C)oc2ncnc(N3CCOCC3)c12,n,x,u,x,n
O[C@H]1C[C@H](c2ccc(Cl)cc2)N(CC2CCCCC2)C[C@@H]1n1cc(C2CC2)nn1,u,x,n,n,10µM
COC(=O)C(Nc1ccccc1Cl)(c1cc(C)c(O)c(C)c1)C(F)(F)F (centres undefined),u,n,n,n,4.5µM
COCc1ccc(C(=O)Nc2cccc(S(=O)(=O)N(C)c3ccccc3)c2)cc1,u,n,n,n,u
COc1cc(OC)c(NC(=O)Nc2ccc3c(c2)N(C)C(=O)c2ccccc2S3)cc1Cl,n,x,n,x,n
O=C(Nc1nc2c(s1)CCCC2)c1ccc(S(=O)(=O)N2CCCc3ccccc32)cc1,n,n,n,n,4µM
CC(C)/C=C1\CC/C(=C\c2ccc(N(C)C)cc2)C1=O,n,n,n,n,n
O=C(CCC(=O)c1ccc(F)cc1)Nc1cccc(S(=O)(=O)Nc2cccc(Cl)c2)c1,n,n,n,n,10µM
Cc1cccc(OCc2nc(C#N)c(NCc3ccc4c(c3)OCO4)o2)c1,n,n,n,n,11µM
Cc1cc(S(=O)(=O)Nc2cc3c(cc2Cl)n(C)c(=O)c(=O)n3C)ccc1F,n,x,n,x,n
CCCc1nn2c(=O)cc(COC(=O)c3cccc(NC(=O)c4cccs4)c3)nc2s1,n,x,n,x,n
CCN(CC)c1ccc(/C=N/Nc2nc(C)cc(C)n2)cc1,u,n,n,n,11µM
Cc1cc(N2CCN(C)CC2)nc2ccc(NC(=S)N3CCCCC3)cc12,n,n,n,n,10µM
Cn1cc(S(C)=O)c(=O)c2ccc(F)cc21 (centres undefined),x,x,x,n,x
NC(=S)NN=C1CCCCCCCCC1,4.47µM,x,n,n,2.82µM
C=C1C(=O)O[C@@H]2[C@H]1CC[C@H](C)[C@]1(O)CCC(=O)[C@@]21C,u,n,n,n,8.9µM
O=C(NCCN1C(=O)S/C(=C\c2ccccc2F)C1=O)C1=COCCO1,n,n,n,n,1µM
COc1cccc(OC)c1C(=O)NC(C)C12CC3CC(CC(C3)C1)C2 (centres undefined),n,n,n,n,8.9µM
COC(=O)c1ccccc1NC(=O)Cc1nc(-c2ccc(OC)cc2)no1,n,x,50µM,x,n
C#CCNC(=O)C[C@@H]1C[C@@]2(C(=O)OC)CC(C)(C)CC=C2N(Cc2cccc3ccccc23)C1=O,n,x,n,x,u
CCOc1ccc(NC(=O)CSc2nc3c(oc4ccccc43)c(=O)n2-c2cc(C)cc(C)c2)cc1,n,x,n,x,n
CCOc1cc(C2c3c(oc4ccccc4c3=O)C(=O)N2Cc2ccccc2Cl)ccc1O (centres undefined),n,x,n,x,n
Cc1ccccc1OCCCCCCN1CCNCC1,n,x,n,n,2.2µM
CCN(c1ccccc1)S(=O)(=O)c1cc(C(=O)NCC(c2ccc(OC)cc2)N(C)C)ccc1C (centres undefined),n,x,n,n,11.2µM
COc1ccc(Cl)cc1NC(=O)CN(C)C(=O)c1cc2c(s1)CCCC2,u,n,n,n,5µM
